Source: PubChem BioAssay
Pf Dd2 inh – inhibitors of Plasmodium falciparum Dd2 growth. P. falciparum Dd2 growth, SYBR Green, 72 h. Potency, µM (titrated, usually from 28.9 µM), hits mostly inhibitors. hit rate 4.3% among 120,000. AID 1347417; active = well fitted inhibition curve with a large enough effect; note: nearly all actives have a fitted effect of over 65% in size
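Readout: SYBR Green fluorescence, 485 nm excitation, 535 nm emission, after ~16 h lysis at 37C. Before that, Dd2-infected red cells (2.5% hematocrit) grew 72 h with compound, 29 uM top final concentration.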
Each line names hits and unclear results; the compound was inactive in the other large screens. This is one part of a sample in which hits are shown more often than they occur.

COc1cc(-c2cc3c(nc2-c2ccccc2)nc(C(=O)NCCN(C)C)n3C)ccn1	none
COc1ccccc1C(=O)N1CCC(C(=O)O)(c2ccccc2)CC1	none
COc1ccc2c(c1)c(=O)c(S(=O)(=O)c1ccc(Cl)cc1)cn2Cc1cc(C)ccc1C	Pf Dd2 inh 11µM
O=C(CCC1CCN(C(=O)c2ccccc2)CC1)NCCCN1CCOCC1	none
CC(C)(C)C(=O)Nc1nc2c(s1)C[C@@H]1[C@](C)(CO)[C@H](O)CC[C@@]1(C)[C@@H]2CC(=O)NCc1ccco1	none
Cc1ccc(NC(=O)C2CCC(CNS(=O)(=O)c3cccc4nsnc34)CC2)c(C)c1 (stereo unspecified)	none
O=C(O)Cn1nc(C2CCOC2)nc1C1(c2ccccc2)CC1 (stereo unspecified)	none
COC[C@@H]1CN(Cc2c(C)noc2C)C[C@H]1C(=O)NC1CC1	none
CC1=C(C(N)=O)C(c2ccc(C(C)C)cc2)n2nc(SCc3ccccc3F)nc2N1 (stereo unspecified)	none
CN1CCC(CN2CCC3(CC2)COCCN3C(=O)c2ccccc2)CC1	none
COc1cccc(-c2cc(-c3c(C)noc3C)cc3c2C(=O)N(C)C3=O)c1OC	none
CCS(=O)(=O)Nc1ccc(C2(C(=O)NCc3cccs3)CCCCC2)cc1	none
CNC(=O)C1(N2CCC[C@H]2C(=O)N2CCOCC2)CCCCC1	none
Cc1ccc2c(=O)cc(C(=O)Nc3ccc(S(=O)(=O)N4CCCC(C)C4)cc3)oc2c1C (stereo unspecified)	none
COc1ccc(/C=C/C(=O)Nc2ccc(Cl)c(Cl)c2)cc1	none
COc1ccc(CCNC(=O)CN2C(=O)NC3(CCC(C)CC3)C2=O)cc1OC (stereo unspecified)	none
Cc1c(C(=O)OC2CCC(C)CC2)[nH]c2c1C(=O)CC(c1ccccc1Cl)C2 (stereo unspecified)	none
CN(C)C(=O)c1nc(-c2cccc(C(F)(F)F)c2)c2cnccn12	none
Cc1cnn(CCC(=O)N[C@@H]2COCC[C@H]2OCc2ccccn2)c1	none
Cc1cn2nnc(C(=O)NCC3CCCCC3)c2c(=O)[nH]1	Pf Dd2 inh 6.3µM
CCc1cn(C[C@H](NC(=O)C2CCC2)C(=O)O)c(=O)[nH]c1=O	none
CCCn1c(C)cnc1CC1CCN(C(=O)c2ccc(OC)cc2OC)CC1	none
COc1ccccc1CN1CCNc2cc(Nc3ccccc3)ncc2C1	Pf Dd2 inh 6.3µM
O=C(C1CC1)N1CCCC(c2nc(CCOCC3CCOCC3)no2)C1 (stereo unspecified)	none
COc1ccc(CCNC(=O)Cc2c(C)c3cc4c(C)coc4c(C)c3oc2=O)cc1	none
COc1ccc(-c2onc(C)c2C(=O)NCCCCc2ccccc2)cc1	none
COc1ccc(N2CC(C(=O)N3CCC(C(=O)NCc4cccs4)C3)NC2=O)cc1 (stereo unspecified)	none
Cc1nn(-c2ccccc2)nc1C(=O)N[C@H](C)c1onc(-c2cccnc2)c1C(=O)O	none
Cc1cccc(C(=O)N2C[C@@H]3CCCN4CCC[C@@H]([C@H]34)[C@H]2CCCC(=O)NCC2CC2)c1	none
O=C1NC2(CCCN(C(=O)c3ccccc3F)C2)COc2ccccc21 (stereo unspecified)	none
O=C(Nc1cccn2nc(C3CCC3)nc12)c1ccc(F)cc1	none
CN(Cc1ccccc1)C(=O)C[C@@H]1CCNC[C@@H]1Cc1cc(-c2ccc(F)cc2)on1	none
COc1ccc(NC(=O)NCC2CCN(Cc3ccccc3F)CC2)c(OC)c1	none
CCc1ccc(C(=O)c2cn(CC(=O)Nc3cccc(OC)c3)c3ccc(OC)cc3c2=O)cc1	Pf Dd2 inh 13µM
CCc1nc2c(c(-c3ccc(Cl)cc3)n1)CN(C(=O)C1CC1)CC2	none
CC1=C[C@@H](CNC(=O)CCC(=O)O)[C@H](C(C)C)C[C@H]1Cc1nc2ccc(F)cc2[nH]1	none
CCOC(=O)C1=C(C)N=C2SC=C(CC(=O)NCCc3cccs3)N2C1c1ccccc1F (stereo unspecified)	none
CCS(=O)(=O)c1ncc(N(Cc2ccco2)Cc2ccccc2F)c(C(=O)Nc2cccc(Cl)c2)n1	Pf Dd2 inh 4µM
Cc1ccc(C(=O)N2CCCCCNC(=O)[C@@H]3CCC[C@@H]32)cn1	none
Cc1cn2nc(C(=O)NCCCc3ccccc3)cc2c(N2CCCC2)n1	none
Cc1ccccc1C(=O)NC1CCN(c2cc(-c3ccc(Cl)cc3)[nH]n2)C1 (stereo unspecified)	none
CCc1ccccc1NC(=O)N1C[C@@H](F)C[C@H]1C(=O)N1CCCCC1	none
Cc1cnc(CCNC(=O)c2ccc(C#N)cc2)n1C1CCC1	none
O=C(CC1=C2CCCCC2N(Cc2ccc(F)cc2)C1=O)NC1CC1 (stereo unspecified)	none
COc1ccc(CN(C)CC2CCN(CCc3ccc(F)cc3)CC2)cc1Cn1cccn1	Pf Dd2 inh 10µM
COCCOc1cc(C)c2c(c1C)C[C@H]([C@H](C)C(=O)NC1CCCC1)CC2	none
CCOc1ccc(NC(=O)c2c(NCc3cccnc3)sc3c2CCC(C)C3)cc1 (stereo unspecified)	none
O=C(c1ccc(Cl)cc1)N1CC2(CCN(Cc3cccnc3)C2)Cc2ccccc21 (stereo unspecified)	Pf Dd2 inh 8.9µM
CCC(=O)N1CCC2(CC1)NCCc1c2[nH]c2ccc(OC)cc12	none
COc1ccc(N2C(=O)CCSC23C(=O)N(Cc2ccc(F)cc2)c2ccccc23)cc1 (stereo unspecified)	none
CCN(CC)c1cc(C)c2cc(NC(=O)c3ccc(F)cc3Cl)ccc2n1	none
COc1ccc(-c2noc(C(=O)O)c2[C@@H](C)NC(=O)c2cc(C)n(C)n2)cc1	Pf Dd2 inh 3.2µM
NC(=O)[C@@H](Cc1ccccc1)NC(=O)C1=C[C@@H](NC(=O)c2ccc(F)c(Cl)c2)[C@@H](O)[C@H](O)C1	none
O=C(Nc1cccc(Cl)c1)[C@@H]1C[C@@H](c2ccc(F)cc2)N([S+](=O)([O-])c2ccccc2)C1	none
Cn1ncc(N2CCC(NC(=O)c3ccsc3)CC2)cc1=O	none
CC1=C[C@@H](CC#N)[C@H](C(C)C)C[C@H]1CC(=O)N1CCN(c2cnccn2)CC1	Pf Dd2 inh 7.08µM
Cc1ccc(NC(=O)C2CCN(C(=O)c3nnn4c3COC(c3ccc(C)cc3)C4)CC2)cc1 (stereo unspecified)	none
COc1cccc(NC(=O)O[C@@H]2CC[C@]3(C)C(CC[C@@H](O)[C@H]3CC(=O)N3CC[C@H](NC(C)=O)C3)[C@]2(C)CO)c1 (stereo partly specified)	none
O=C(c1cccc(F)c1)N1CCOc2ccc(CN3CCc4ccccc4C3)cc2C1	Pf Dd2 inh 7.9µM
CCCCCN(CCC(=O)NCc1ccc2c(c1)OCO2)C(=O)c1cc(C)oc1C	none
OCC1CN(Cc2ccc(Cl)cc2)CC12CCNCC2 (stereo unspecified)	none
COCCNC(=O)[C@@H]1C[C@H](Oc2ccccc2)CN1C(=O)CCc1nc2ccccc2[nH]1	none
Cc1cccc(N2C(=O)CSC23C(=O)N(CC(=O)NCc2ccccc2Cl)c2ccccc23)c1 (stereo unspecified)	Pf Dd2 inh 10µM
Cc1ccccc1S(=O)(=O)N1CCC(n2cnnc2-c2ccccc2)CC1	none
O=C(NCC1COc2ncncc2C(=O)N1Cc1ccccc1)c1cccs1 (stereo unspecified)	none
O=C1Nc2ccccc2C12CCN(Cc1cccnc1)C2 (stereo unspecified)	none
O=C1[C@H]2CN(Cc3ccc(F)cc3Cl)C[C@H]2C(=O)N1CCN1CCc2ccccc2C1	Pf Dd2 inh 4µM
Cc1nc(CN2C[C@H](C(=O)N3CCN(CCO)CC3)C[C@@H]2c2ccc(F)cc2)cs1	none
COc1ccc(C(=O)N2CCC(c3n[nH]c(=O)n3-c3ccc(C)cc3)CC2)cn1	none
Cn1nc2n(c1=O)CCN(C(=O)CCCc1c[nH]c3ccccc13)CC2	none
COc1ccc(CCNC(=O)c2cc3cn(C(C)C)cc3s2)cc1OC	Pf Dd2 inh 8.91µM
COc1cc(=O)n2c(c1C(=O)N1CCN(c3ccccc3C)CC1)CCCC2	none
O=C(c1coc(COc2cccc(C(F)(F)F)c2)n1)N1CCCCCCC1	none
